About 2,000 (36%) of roughly 5,500 compounds were called active. Another 18% or so got no clear call; they are omitted. Cut-off read from the data, not from the text of the source: active = normalized growth mostly below about 0.91 (no sharp cut-off); inconclusive = no clear call, values can overlap the other calls; inactive = mostly above about 0.92. The list shows a part of the results.
Assay: chemical genetic growth profiling, strain panel (AID 1159580);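 note: tested at 20 µM; growth read once vehicle control cultures reached saturation at 30 °C; 1 = growth at the plate median or of vehicle wells; lower values mean less growth of the strain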
Conditions: growth OD

Measured: normalized growth

O=C(O)c1cc2ccccc2[nH]1
inactive: S. cerevisiae deletion strains, locus YJR075W, strain HOC1, active compounds read low 1.01 | S. cerevisiae deletion strains, locus YKL009W, strain mrt4, active compounds read low 0.991 | S. cerevisiae deletion strains, locus YKL068W, active compounds read low 1 | S. cerevisiae deletion strains, locus YKL085W, strain MDH1 (second series), active compounds read low 1.02 | S. cerevisiae deletion strains, locus YKL085W, strain MDH1, active compounds read low 1.02 | S. cerevisiae deletion strains, locus YKL160W, strain elf1, active compounds read low 0.972 | S. cerevisiae deletion strains, locus YKL190W, strain CNB1, active compounds read low 1 | S. cerevisiae deletion strains, locus YKR001C, strain vps1, active compounds read low 1.02 | S. cerevisiae deletion strains, locus YKR026C, strain gcn3, active compounds read low 0.961 | S. cerevisiae deletion strains, locus YKR091W, strain srl3, active compounds read low 0.98 | S. cerevisiae deletion strains, locus YLL001W, strain dnm1, active compounds read low 0.974 | S. cerevisiae deletion strains, locus YLL026W, active compounds read low 1 | S. cerevisiae deletion strains, locus YLL041C, strain sdh2, active compounds read low 0.989 | S. cerevisiae deletion strains, locus YLR027C, strain aat2, active compounds read low 0.993 | S. cerevisiae deletion strains, locus YLR039C, strain RIC1, active compounds read low 1.01 | S. cerevisiae deletion strains, locus YLR058C, strain SHM2, active compounds read low 1.01 | S. cerevisiae deletion strains, locus YLR102C, strain apc9, active compounds read low 1.02 | S. cerevisiae deletion strains, locus YLR113W, strain HOG1, active compounds read low 0.95 | S. cerevisiae deletion strains, locus YLR221C, strain rsa3, active compounds read low 0.989 | S. cerevisiae deletion strains, locus YLR258W, strain gsy2, active compounds read low 0.989 | S. cerevisiae deletion strains, locus YLR262C, strain YPT6 (second series), active compounds read low 0.991 | S. cerevisiae deletion strains, locus YLR262C, strain YPT6, active compounds read low 1.05 | S. cerevisiae deletion strains, locus YLR268W, strain sec22, active compounds read low 1.01 | S. cerevisiae deletion strains, locus YLR320W, strain mms22, active compounds read low 1.01 | S. cerevisiae deletion strains, locus YLR330W, strain CHS5, active compounds read low 1.01 | S. cerevisiae deletion strains, locus YLR342W, strain FKS1 (second series), active compounds read low 0.993 | S. cerevisiae deletion strains, locus YLR342W, strain FKS1, active compounds read low 0.991 | S. cerevisiae deletion strains, locus YLR357W, strain rsc2, active compounds read low 0.983 | S. cerevisiae deletion strains, locus YLR370C, strain arc18, active compounds read low 0.989 | S. cerevisiae deletion strains, locus YLR371W, strain rom2, active compounds read low 1.01 | S. cerevisiae deletion strains, locus YLR384C, strain iki3, active compounds read low 0.976 | S. cerevisiae deletion strains, locus YLR418C, strain cdc73, active compounds read low 1.01 | S. cerevisiae deletion strains, locus YML016C, strain PPZ1, active compounds read low 1.01 | S. cerevisiae deletion strains, locus YML032C, strain rad52, active compounds read low 1 | S. cerevisiae deletion strains, locus YML120C, strain ndi1, active compounds read low 0.979 | S. cerevisiae deletion strains, locus YML124C, strain tub3, active compounds read low 1.01 | S. cerevisiae deletion strains, locus YMR058W, strain fet3, active compounds read low 0.975 | S. cerevisiae deletion strains, locus YMR078C, strain ctf18, active compounds read low 1.02 | S. cerevisiae deletion strains, locus YMR125W, strain sto1, active compounds read low 0.941 | S. cerevisiae deletion strains, locus YMR129W, active compounds read low 0.987 | S. cerevisiae deletion strains, locus YMR205C, strain PFK2, active compounds read low 1.02 | S. cerevisiae deletion strains, locus YMR223W, strain ubp8, active compounds read low 1.01 | S. cerevisiae deletion strains, locus YMR231W, strain pep5, active compounds read low 1 | S. cerevisiae deletion strains, locus YMR263W, strain SAP30, active compounds read low 1.01 | S. cerevisiae deletion strains, locus YMR307W, strain GAS1, active compounds read low 1.04 | S. cerevisiae deletion strains, locus YNL067W, strain RPL9B, active compounds read low 1.01 | S. cerevisiae deletion strains, locus YNL071W, strain lat1, active compounds read low 0.986 | S. cerevisiae deletion strains, locus YNL128W, strain TEP1, active compounds read low 1 | S. cerevisiae deletion strains, locus YNL153C, strain GIM3, active compounds read low 1.01 | S. cerevisiae deletion strains, locus YNL183C, strain NPR1, active compounds read low 0.915 | S. cerevisiae deletion strains, locus YNL209W, strain ssb2, active compounds read low 0.984 | S. cerevisiae deletion strains, locus YNL233W, strain BNI4, active compounds read low 1 | S. cerevisiae deletion strains, locus YNL248C, strain rpa49, active compounds read low 0.954 | S. cerevisiae deletion strains, locus YNL250W, strain rad50, active compounds read low 1 | S. cerevisiae deletion strains, locus YNL271C, strain bni1, active compounds read low 1.01 | S. cerevisiae deletion strains, locus YNL298W, strain CLA4, active compounds read low 1 | S. cerevisiae deletion strains, locus YNL307C, strain MCK1, active compounds read low 1.02 | S. cerevisiae deletion strains, locus YNL322C, strain KRE1 (second series), active compounds read low 0.979 | S. cerevisiae deletion strains, locus YNL322C, strain KRE1, active compounds read low 1.02 | S. cerevisiae deletion strains, locus YNR049C, strain mso1, active compounds read low 0.983 | S. cerevisiae deletion strains, locus YNR052C, strain pop2, active compounds read low 1.02 | S. cerevisiae deletion strains, locus YOL006C, strain TOP1, active compounds read low 1.04 | S. cerevisiae deletion strains, locus YOL012C, strain htz1 1.07 | S. cerevisiae deletion strains, locus YOL147C, strain pex11, active compounds read low 1.01 | S. cerevisiae deletion strains, locus YOR001W, strain rrp6, active compounds read low 0.963 | S. cerevisiae deletion strains, locus YOR061W, strain CKA2, active compounds read low 1.01 | S. cerevisiae deletion strains, locus YOR069W, strain VPS5, active compounds read low 0.991 | S. cerevisiae deletion strains, locus YOR070C, strain gyp1, active compounds read low 0.999 | S. cerevisiae deletion strains, locus YOR080W, strain dia2, active compounds read low 0.99 | S. cerevisiae deletion strains, locus YOR083W, strain WHI5, active compounds read low 0.967 | S. cerevisiae deletion strains, locus YOR106W, strain vam3, active compounds read low 0.972 | S. cerevisiae deletion strains, locus YOR136W, strain idh2, active compounds read low 1.02 | S. cerevisiae deletion strains, locus YOR144C, strain elg1, active compounds read low 1.02 | S. cerevisiae deletion strains, locus YOR184W, strain ser1, active compounds read low 1 | S. cerevisiae deletion strains, locus YOR231W, strain MKK1, active compounds read low 0.995 | S. cerevisiae deletion strains, locus YOR265W, strain rbl2, active compounds read low 0.991 | S. cerevisiae deletion strains, locus YOR270C, strain vph1, active compounds read low 0.974 | S. cerevisiae deletion strains, locus YOR290C, strain snf2, active compounds read low 0.955 | S. cerevisiae deletion strains, locus YOR316C, strain cot1, active compounds read low 1.02 | S. cerevisiae deletion strains, locus YPL051W, strain arl3, active compounds read low 0.979 | S. cerevisiae deletion strains, locus YPL055C, strain LGE1, active compounds read low 0.998 | S. cerevisiae deletion strains, locus YPL078C, strain atp4, active compounds read low 0.948 | S. cerevisiae deletion strains, locus YPL106C, strain sse1, active compounds read low 0.972 | S. cerevisiae deletion strains, locus YPL240C, strain hsp82, active compounds read low 0.997 | S. cerevisiae deletion strains, locus YPL241C, strain CIN2, active compounds read low 1.06 | S. cerevisiae deletion strains, locus YPL256C, strain CLN2, active compounds read low 1 | S. cerevisiae deletion strains, locus YPR119W, strain clb2, active compounds read low 1 | S. cerevisiae deletion strains, locus YPR141C, strain kar3, active compounds read low 0.996 | S. cerevisiae deletion strains, locus YPR163C, strain tif3, active compounds read low 1.01 | S. cerevisiae deletion strains, locus YPR167C, strain met16, active compounds read low 1.02 | S. cerevisiae deletion strains, strain wtn01, active compounds read low 1.01 | S. cerevisiae strains, strain wild type, active compounds read low 0.994

Reference: PubChem BioAssay AID1159580 (chemical genetic matrix, 2015)
